Data taken from PubChem BioAssay (Tox21).
Inconclusive results are not listed. The source made the active and inactive calls. Calls come from the whole dose curve.

How the values were obtained:
[1] = biological target: Acetylcholinesterase (Homo sapiens) (UniProt P22303); experiment: Acetylcholinesterase (AChE) small molecule antagonists: colormetric cell-based qHTS assay (AID 1347395); note: nearly all actives have a fitted effect of over 30% in size
How it was run: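 Quantitative HTS in attached SH-SY5Y cells: 30 min compound exposure, then 90 min with acetylthiocholine and DTNB at 37 C; colour from thiocholine reports AChE activity.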

[2] = biological target: Acetylcholinesterase (Homo sapiens) (UniProt P22303); experiment: Acetylcholinesterase (AChE) small molecule antagonists: enzyme-based qHTS assay (AID 1347397); details: Potency: AChE enzyme activity inhibition; outcome: AChE enzyme activity inhibition; note: nearly all actives have a fitted effect of over 55% in size
How it was run: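 Recombinant human AChE, dispensed at 50 mU/mL, was preincubated with Tox21 10K compounds or DMSO vehicle for 30 min at room temperature. DTNB plus acetylthiocholine was then added, and thiocholine was measured colorimetrically after a further 10 min.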

[3] = biological target: Acetylcholinesterase (Homo sapiens) (UniProt P22303); experiment: Acetylcholinesterase (AChE) small molecule antagonists: fluorescence cell-based qHTS assay (AID 1347398); details: Potency: AChE activity; outcome: AChE activity; note: nearly all actives have a fitted effect of over 50% in size
How it was run: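 Human SH-SY5Y cells were plated overnight at 37 C, exposed to compound for 30 min at 37 C, 5% CO2, then given acetylthiocholine plus Thiolite Green for 40 min at room temperature; thiocholine fluorescence (Ex/Em 490/520 nm) reports endogenous AChE activity.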

[4] = biological target: Acetylcholinesterase (Homo sapiens) (UniProt P22303); experiment: Acetylcholinesterase (AChE) small molecule antagonists: enzyme-based qHTS assay with human liver microsomes (AID 1347399); details: Potency: qHTS inhibition; outcome: qHTS inhibition; note: nearly all actives have a fitted effect of over 60% in size
How it was run: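 Recombinant human AChE (50 mU/mL in the enzyme mix) and human liver microsomes (0.25 mg/mL final) were preincubated with compound and NADPH (0.25 mg/mL final) for 30 min at 37 C. Acetylthiocholine/DTNB was then added; thiocholine was read colorimetrically after 10 min at room temperature.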
% is set by controls: 0 for no effect and ±100 for the full control effect.

Sequence of Acetylcholinesterase (Homo sapiens) (P22303 whole entry, looked up): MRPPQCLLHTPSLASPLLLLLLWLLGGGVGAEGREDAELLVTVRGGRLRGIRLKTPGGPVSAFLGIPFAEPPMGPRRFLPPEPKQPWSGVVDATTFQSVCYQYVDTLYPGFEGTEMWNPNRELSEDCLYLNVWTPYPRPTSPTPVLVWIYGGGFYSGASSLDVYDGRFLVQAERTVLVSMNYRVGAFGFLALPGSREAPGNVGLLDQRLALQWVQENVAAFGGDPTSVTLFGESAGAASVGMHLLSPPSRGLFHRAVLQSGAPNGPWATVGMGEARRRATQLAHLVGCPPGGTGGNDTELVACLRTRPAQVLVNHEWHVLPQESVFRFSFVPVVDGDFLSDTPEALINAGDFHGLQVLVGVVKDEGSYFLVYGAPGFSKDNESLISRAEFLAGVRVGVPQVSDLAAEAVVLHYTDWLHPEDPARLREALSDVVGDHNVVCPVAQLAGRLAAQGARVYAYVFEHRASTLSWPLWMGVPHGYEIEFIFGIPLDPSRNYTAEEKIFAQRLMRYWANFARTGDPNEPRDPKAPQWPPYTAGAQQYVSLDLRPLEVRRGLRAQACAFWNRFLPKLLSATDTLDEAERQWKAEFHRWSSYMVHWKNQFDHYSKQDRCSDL

CC1(C)OC[C@@H]2O[C@@]3(C(=O)O)OC(C)(C)O[C@H]3[C@@H]2O1
inactive: Potency [1] | Potency [2] | Potency [3] | Potency [4]

Cc1cn([C@@H]2O[C@H](CO)[C@@H](O)[C@@H]2F)c(=O)[nH]c1=O
inactive: Potency [1] | Potency [2] | Potency [3] | Potency [4]

Nc1nccs1
inactive: Potency [1] | Potency [2] | Potency [3] | Potency [4]

O=[N+]([O-])c1ccc(O)cc1
inactive: Potency [1] | Potency [2] | Potency [3] | Potency [4]

CCCCCCCC(=O)OC
inactive: Potency [1] | Potency [2] | Potency [3] | Potency [4]

CCCCCCCCCCCCCCCCCBr
inactive: activity, negative = inhibition [1] 0.585% [at 23.6 µM] | activity change, negative = inhibition [2] 1.09% [at 23.6 µM] | activity change, negative = inhibition [3] -1.4% [at 23.8 µM] | activity change, negative = inhibition [4] -2.26% [at 23.6 µM]

C=Cc1ccccn1
inactive: Potency [1] | Potency [2] | Potency [3] | Potency [4]

CC1=C(C/C=C(\C)CCC[C@H](C)CCC[C@H](C)CCCC(C)C)C(=O)c2ccccc2C1=O
inactive: Potency [1] | Potency [2] | Potency [3] | Potency [4]

CC(C)c1ccc(O)c(C(C)C)c1
inactive: Potency [1] | Potency [2] | Potency [3] | Potency [4]

CCCCOC(=O)CC#N
inactive: Potency [1] | Potency [2] | Potency [3] | Potency [4]

CCCCCC1C(=O)CCC1CC(=O)OC (stereo not given)
inactive: Potency [1] | Potency [2] | Potency [3] | Potency [4]

O=c1c(O)c(-c2ccc(O)c(O)c2)oc2cc(O)cc(O)c12
inactive: Potency [1] | Potency [2] | Potency [3] | Potency [4]

O=C1c2ccccc2Cc2ccccc21
inactive: Potency [1] | Potency [2] | Potency [3] | Potency [4]

CCCCCCCOC(=O)CCC
inactive: Potency [1] | Potency [2] | Potency [3] | Potency [4]

Nc1nc(-c2ccc([N+](=O)[O-])cc2)cs1
inactive: Potency [1] | Potency [2] | Potency [3] | Potency [4]

CNc1c2c(nn1C)CCCC2
inactive: Potency [1] | Potency [2] | Potency [3] | Potency [4]

CCCCCCCCCCCC(=O)N(CC)CC
inactive: Potency [1] | Potency [2] | Potency [3] | Potency [4]

CC(C)OC(=O)c1cc(C(=O)OC(C)C)cc([N+](=O)[O-])c1
inactive: Potency [1] | Potency [2] | Potency [3] | Potency [4]

CC(=O)N[C@@H](CS)C(=O)O
inactive: Potency [1] | Potency [2] | Potency [3] | Potency [4]

O=C(O)CC(O)C(=O)O (stereo not given)
inactive: Potency [1] | Potency [2] | Potency [3] | Potency [4]

CC1=Nc2ccccc2C1(C)C
inactive: Potency [1] | Potency [2] | Potency [3] | Potency [4]

C=C[Si](OC(=C)C)(OC(=C)C)OC(=C)C
inactive: Potency [1] | Potency [2] | Potency [3] | Potency [4]

COc1cc(O)cc(O)c1
inactive: Potency [1] | Potency [2] | Potency [3] | Potency [4]

CCOC(=O)c1cc(=O)c2c(OCC(COc3cccc4oc(C(=O)OCC)cc(=O)c34)OC(=O)[C@@H](N)CCCCN)cccc2o1
inactive: Potency [1] | Potency [2] | Potency [3] | Potency [4]

S=c1nc[nH]c2nc[nH]c12
inactive: Potency [1] | Potency [2] | Potency [3] | Potency [4]

CCOC(=O)C(F)(F)F
inactive: Potency [1] | Potency [2] | Potency [3] | Potency [4]

CCCCCCCC=O
inactive: Potency [1] | Potency [2] | Potency [3] | Potency [4]

O=C(O)c1ccc(Cl)c(Cl)c1
inactive: Potency [1] | Potency [2] | Potency [3] | Potency [4]

CC(C)(C)C(=O)c1ccccc1
inactive: Potency [1] | Potency [2] | Potency [3] | Potency [4]

CC(=O)C1C(=O)C=C(C)OC1=O (stereo not given)
inactive: Potency [1] | Potency [2] | Potency [3] | Potency [4]
